In the supplement of paper PMC5641865, “A screen for kinase inhibitors identifies antimicrobial imidazopyridine aminofurazans as specific inhibitors of the Listeria monocytogenes PASTA kinase PrkA” (The Journal of Biological Chemistry, 2017):
± gives the standard deviation of the averaged measurements.

Tested on: Listeria monocytogenes 10403S
Experiment: growth inhibition relative to ceftriaxone-alone control; higher = stronger potentiation of ceftriaxone growth inhibition
Conditions: 10 µM; ceftriaxone 1 ug/ml; 12 h
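Note: End-point A600 read in BHI broth at 37 °C with 2% DMSO, inhibition computed as (1 − OD with compound plus ceftriaxone ÷ OD with ceftriaxone only) × 100.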

SMILES | growth inhibition
COc1cccc(-c2cc(=O)c3ccccc3o2)c1N | 6.7074 ± 0.0026%
COc1ccc(-c2ccc3c(N4CCOCC4)nc(N4C[C@@H](C)O[C@@H](C)C4)nc3n2)cc1CO | -4.35 ± 2.4%
NC(=O)c1ccc(N(C(N)=O)c2c(F)cccc2F)nc1-c1ccc(F)cc1F | 3.69 ± 12%
COc1ccc(Nc2ncc(-c3ccccc3)o2)cc1OC | 10.7 ± 3.4%
CCc1cccc(NC(=O)Nc2ccc(Oc3ccc4nc(NC(=O)OC)[nH]c4c3)cc2)c1 | 9.75 ± 3.1%
Nc1ccc(C#Cc2cncnc2Nc2ccc(OCc3cccc(F)c3)c(Cl)c2)cc1 | -6.22 ± 2.5%
Cc1cccc2c1NC(=O)/C2=N\Nc1ccc(S(N)(=O)=O)cc1 | -10.2 ± 7.5%
Oc1c2ccccc2c2c3c(cccc13)N=N2 | 10.4 ± 10%
COC(=O)Nc1nc2ccc(S(=O)(=O)c3ccc(NC(=O)Nc4cc(C(F)(F)F)ccc4F)cc3)cc2[nH]1 | -13.3 ± 8.2%
C=CC(=O)Nc1ccc2ncnc(Nc3ccc(OCc4cccc(F)c4)c(Cl)c3)c2c1 | 17.47 ± 0.16%
COc1ccc2c(-c3ccnc(Nc4cccc(OC(F)(F)F)c4)n3)cnn2n1 | -7.53 ± 17%
Nc1nc(Nc2ccc(S(N)(=O)=O)cc2)nn1C(=O)c1c(F)cccc1F | 27.6 ± 6.5%
Nc1nc(-c2ccccn2)c(-c2ccc3ncccc3n2)s1 | 0.104 ± 3%
CCc1cc(Nc2nccc(-c3c(-c4ccc(OC)c(C(=O)Nc5c(F)cccc5F)c4)nc4ccccn34)n2)c(OC)cc1N1CCC(N2CCN(S(C)(=O)=O)CC2)CC1 | 24.5 ± 8%
CCN(CC)S(=O)(=O)c1ccc(OC)c(Nc2ncc(-c3ccccc3)o2)c1 | -5.97 ± 2.9%
CCCCOc1c(C(=O)c2c(F)cc(C)cc2F)c[nH]c2nncc1-2 | -6.78 ± 8.6%
C[C@@H](N)[C@H]1CC[C@H](C(=O)Nc2ccncc2)CC1 | 24.6 ± 17%
Cc1ccc(C(=O)NC2CCC2)cc1-c1ccc(C(=O)NCC2CC2)cc1 | -1.49 ± 1.4%
Cc1ccc(C(=O)Nc2cccc(C(F)(F)F)c2)cc1Nc1nc(-c2cccnc2)nc2c1cnn2C | -1.9 ± 16%
CC1(COc2ccc3c(c2)ncn3-c2ccc3cccc(N4CCC(N)CC4)c3n2)COC1 | 32 ± 14%
[O-][S+]1CCN(Cc2ccc(-c3ccc4ncnc(Nc5ccc(OCc6cccc(F)c6)c(Cl)c5)c4c3)o2)CC1 | -4.71 ± 1.9%
Fc1cccc(COc2ccc(Nc3ncnc4sc(-c5cccs5)cc34)cc2Cl)c1 | -4.36 ± 4.4%
Fc1ccc(-c2ncn(C3CCNCC3)c2-c2ccnc(Oc3ccc(Oc4ccccc4)cc3)n2)cc1 | 12.2 ± 24%
